Screening results deposited in PubChem BioAssay by National Center for Advancing Translational Sciences (NCATS).
FBPA Giardia inh: blocks Giardia fructose-bisphosphate aldolase activity; A8B2U2; purified Giardia FBPA; Potency, µM (doses to about 59.6 µM), for inactives: at the highest dose activity, negative = inhibition, most hits filed as inhibitors; 290,000 tested, 0.71% active; AID 2451; also: nearly all actives have a fitted effect of over 55% in size
Target sequence (A8B2U2 whole entry, looked up): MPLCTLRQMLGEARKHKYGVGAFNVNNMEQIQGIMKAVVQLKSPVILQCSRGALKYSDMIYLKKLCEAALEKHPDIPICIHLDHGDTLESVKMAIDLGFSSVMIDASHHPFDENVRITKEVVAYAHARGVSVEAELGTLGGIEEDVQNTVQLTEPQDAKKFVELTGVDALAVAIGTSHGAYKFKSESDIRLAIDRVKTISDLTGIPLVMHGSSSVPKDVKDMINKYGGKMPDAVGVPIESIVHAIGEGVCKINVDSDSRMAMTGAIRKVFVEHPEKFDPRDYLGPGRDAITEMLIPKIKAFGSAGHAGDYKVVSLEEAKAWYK
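40 nM FBPA preincubated 10 min at RT with compound (up to 57.5 uM final), then substrate plus GAPDH/TPI/NAD/arsenate coupling and diaphorase/resazurin added. Fluorescence read after 20 min at RT, 525/598 nm.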
Sm TGR inh: S. mansoni TGR enzyme inhibition; Q962Y6; purified TGR, DTNB reduction, TNB absorbance 405 nm; Potency, µM (doses to about 114 µM), inactives show at the highest dose activity change, negative = inhibition, usual class: inhibitors; 360,000 tested, 3% active; also: nearly all actives have a fitted effect of over 60% in size
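TGR 20 nM + NADPH 100 uM (dispensed conc.), cpd preinc 15 min RT; start with NADPH (500 uM addition) then DTNB (15 mM addition). Kinetic TNB absorbance, 405 nm filter. Four-parameter Hill fit across titration.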
AmpC inh no detg: inhibitors of E. coli AmpC beta-lactamase without detergent | P00811 | AmpC nitrocefin hydrolysis, absorbance 480 nm, 0.0001% Triton | Potency, µM (doses to about 57.1 µM), for the others: at the top dose activity change, negative = inhibition, hits mostly inhibitors | 330,000 tested, 0.52% active | AID 485341;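 also: plate controls were no compound for no effect and no enzyme for full effect; nearly all actives have a fitted effect of over 20% in size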
Target sequence (P00811 whole entry, looked up): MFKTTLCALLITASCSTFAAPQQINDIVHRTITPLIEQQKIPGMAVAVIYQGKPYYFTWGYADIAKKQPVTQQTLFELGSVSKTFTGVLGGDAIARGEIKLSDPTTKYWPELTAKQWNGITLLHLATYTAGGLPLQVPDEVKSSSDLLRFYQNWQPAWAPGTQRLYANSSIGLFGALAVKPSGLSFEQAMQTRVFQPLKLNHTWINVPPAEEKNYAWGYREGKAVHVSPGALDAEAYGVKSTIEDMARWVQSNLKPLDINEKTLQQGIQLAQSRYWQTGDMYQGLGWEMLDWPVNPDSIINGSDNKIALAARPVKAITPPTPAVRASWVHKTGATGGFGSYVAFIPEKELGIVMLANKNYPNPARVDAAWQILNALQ
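20 mM phosphate pH 7.0 + 0.01% (detergent screen) or 0.0001% Triton X-100; 5.3 nM AmpC reagent; cpd preinc 15 min RT; nitrocefin (800 uM stock) to start; A480 q20 s × 4 min; Activity was normalised to no-enzyme and no-compound control wells.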
AmpC inh detg: blocks E. coli AmpC beta-lactamase in detergent assay | 370,000 tested, 0.041% active | P00811 | Potency, µM (highest dose often 114 µM), inactives show top-dose activity change, negative = inhibition, most hits filed as inhibitors | AmpC hydrolysis of nitrocefin, absorbance 480 nm, 0.01% Triton | AID 485294;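 also: 0% = no-compound wells and -100% = no-enzyme wells; nearly all actives have a fitted effect of over 25% in size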
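20 mM phosphate pH 7.0 + 0.01% (detergent screen) or 0.0001% Triton X-100; 5.3 nM AmpC reagent; cpd preinc 15 min RT; nitrocefin (800 uM stock) to start; A480 q20 s × 4 min; Activity was normalised to no-enzyme and no-compound control wells.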
Active calls of the source: *; u = inconclusive; x = no result given; [ ] = remark or other dose. Sampled rows, rich in hits. Any-hit rate of the full collection: about 3.6%. Calls follow the shape of the dose curve; as a rule, active = well fitted curve in the direction sought with a large enough effect; inconclusive = small, poorly fitted or top-dose-only effect, or another doubt; inactive = no such curve, though single readings can be large; an effect the other way counts as inactive or inconclusive. Unless noted, % is scaled to controls: 0 for no effect and ±100 for the full control effect; potency is read from the fitted curve at half-maximal effect.

SMILES | FBPA Giardia inh | Sm TGR inh | AmpC inh no detg | AmpC inh detg
CCCC[C@@H]1CCCO[C@@](C(=O)NCc2ccc(S(C)(=O)=O)cc2)(C(F)(F)F)C1 | -1% | x | x | x
Cc1cccc(CC(=O)OCn2nnc3ccccc3c2=O)c1 | 2% | -3% | 10µM* | -19%
CN(C)Cc1cc(O)c(CN(C)C)cc1O | u | 2.5µM* | -17% | 3%
COc1c(C)cc(S(=O)(=O)NCc2ccccn2)c(C)c1C | -6% | -4% | -6% | u
Cc1nn(CC(=O)Nc2ccc3c(c2)nc2n3CCN(C3CCCCC3)C2)c(=O)c2ccccc12 | -21% | 18µM* | 54% | -8%
O=C(NCc1ccccc1Cl)c1cc(=O)[nH]c2ccccc12 | 6% | 50µM* | -15% | -18%
CCN(c1cccc(C)c1)S(=O)(=O)c1nnc(NC(=O)c2ccco2)s1 | -21% | 25µM* | -32% | -4%
CCCCn1c(=N)n(CC(=O)c2ccc([N+](=O)[O-])cc2)c2ccccc21 | u | 1% | -11% | -10%
COc1cc(/C=C2\CCCc3c2nc2ccccc2c3C(=O)O)cc(OC)c1O | u | 20µM* | -17% | -8%
O=C(NCc1cccnc1)/C(=C\c1ccc(-c2cccc(Cl)c2)o1)S(=O)(=O)c1ccccc1 | 6% | 18µM* | 2% | 5%
CCN1CCCC(CO)(Cc2ccccc2)C1 (stereo not given) | 1% | u | -6% | 4%
Nc1ccccc1C#CC(=O)c1ccccc1 | 4% | 0.5µM* | -23% | -6%
COc1cc(CN2C(=O)NC(=O)C3(Cc4cc(C)ccc4N(C)C3)C2=O)cc(OC)c1 (stereo not given) | -15% | u | -58% | 0%
COc1ccc(C(=O)CSc2nnc(-c3ccccn3)n2Cc2ccco2)cc1 | -11% | 50µM* | 72% | u
N#Cc1ccsc1NC(=O)C1CC(=O)N(Cc2ccccc2)C1 (stereo not given) | x | 1% | -11% | -4%
Cn1nc(C(C)(C)C)cc1C(=O)O | -3% | -6%[57.1 µM] | 2% | 0%
CC1(C)CC(=O)C(CC2CCCCC2=O)C(=O)C1 (stereo not given) | 4% | 3% | -5% | -1%
CCN(CC)c1ccc(/C=C2/SC(=O)N(C(C)C)C2=O)o1 | u | 11µM* | -24% | -14%
Cc1ccc(S(=O)(=O)Cc2ccc(C(=O)N3CCN(c4ccccn4)CC3)o2)cc1 | 5% | u | 10% | -8%
COc1ccc(C(NC(=O)/C=C/c2ccco2)c2ccc(OC)c(OC)c2)cc1OC | 9% | 8.9µM* | 106% | -8%
CCCNC(=O)c1nnsc1S(=O)(=O)c1ccc(Cl)cc1 | -1% | 0.32µM* | -35% | -9%
CC(C)N(CCc1ccncc1)C(=S)Nc1ccc(F)c(Cl)c1 | -7% | 4% | -17% | 1%
Cc1ccc2nc(N(Cc3cccnc3)C(=O)CCS(=O)(=O)c3ccccc3)sc2c1 | x | u | x | -1%
O=c1ccc2ccc(Oc3ccc([N+](=O)[O-])cc3[N+](=O)[O-])cc2o1 | 1% | 40µM* | -23% | 2%
CN(C)S(=O)(=O)c1ccc(C(=O)OCn2nnc3ccccc3c2=O)cc1 | 0% | 0% | 10µM* | 1%
SMILES | FBPA Giardia inh | Sm TGR inh | AmpC inh no detg | AmpC inh detg
COc1ccc(/C(O)=C2/C(=O)C(=O)N(CCN(C)C)C2c2ccccn2)cc1OC (stereo not given) | u | 13µM* | -2% | 2%
COc1ccc(C(=O)CC(Nc2ccc([N+](=O)[O-])cc2)c2ccc(OC)cc2)cc1 (stereo not given) | -3% | 6% | -30% | 5%
CC(C)[C@H](NC(=O)OC(C)(C)C)c1nnc(S(=O)(=O)Cc2c(F)cccc2Cl)o1 | 3% | 1µM* | 2.5µM* | 2µM*
COc1ccc(S(=O)(=O)Nc2cc(SCC(=O)O)c(O)c3ccccc23)cc1 | 7.9µM* | 3.5µM* | -35% | -6%
COc1ccc(NC(=O)/C(C#N)=C\c2ccc(N3CCOCC3)o2)cc1 | -5% | 45µM* | 0% | 6%
Cc1nc2ccccc2c(=O)n1/N=C/c1ccco1 | -7% | -14% | -6% | -14%
Cc1ccc(-n2nc3ccc(NC(=O)/C=C/c4ccco4)cc3n2)cc1 | -3% | -24% | 28µM* | -8%
CCOc1ccccc1NC(=O)Cn1nc(-c2ccco2)ccc1=O | -5% | 16µM* | -34% | -12%
COc1cccc(C(=O)Nc2cccc(OCc3cc(=O)n4cc(C)ccc4n3)c2)c1 | x | -4% | x | -2%
COc1ccc(N2C(=O)CC(Sc3ncn[nH]3)C2=O)c(OC)c1 (stereo not given) | u | 0.28µM* | 76% | u
CCOc1cc(C(C(=O)NCC2CCCO2)N(C(=O)Cn2nnc3ccccc32)c2ccc(OC)c(OC)c2)ccc1O (stereo not given) | -1% | 32µM* | 33% | 2%
CCOc1ccc(CN2CCNC(=O)C2CC(=O)N(C)CC2CCOCC2)cc1 (stereo not given) | -26% | u | 45% | u
CCC(C)NC(=O)Cn1c(=O)n(-c2cc(OC)cc(OC)c2)c(=O)c2ccccc21 (stereo not given) | x | 2% | x | 5%
CCN(CC)CCNC(=O)c1ccc(N2CCCCC2)c(NS(=O)(=O)c2ccc(C)cc2)c1 | -16% | -15% | 155% | -2%
Cc1c(Cl)cccc1NC(=O)NCc1ccccn1 | 2% | 40µM* | 1% | 6%
Cc1nn(-c2ccccc2)c2c1cc1c(=O)[nH]c(=O)nc-1n2-c1cccc(Cl)c1 | x | -10% | x | 1%
O=C(c1ccco1)N1CCN(C(=S)Nc2ccc(Br)cc2Cl)CC1 | x | -27% | 20% | 3%
COc1cc(OC)c(NC(=O)c2oc3ccc4c(c3c2C)C(=O)CC(C)(C)O4)cc1Cl | x | 8% | x | 21%
C#Cc1ccc([C@@H]2C=C(C(=O)N3CCN(Cc4ccccc4)CC3)O[C@H](OCCCCO)C2)cc1 | -7% | 13µM* | 159% | 5%
CC(=O)c1ccc(NC(=O)c2ccc(S(=O)(=O)N3CCCC3)cc2)cc1 | 3% | -6% | -39% | -4%
O=C(NCc1ccccn1)Nc1ccccc1Cl | 0% | -16% | 1% | 1%
Cc1ccccc1C(=O)NC(=S)Nc1ccccc1[N+](=O)[O-] | -28% | -26% | -3%[2.29 µM] | -8%
COc1ccc(N2CCN(C(=O)CCS(=O)(=O)c3ccc(C)cc3)CC2)cc1 | 2% | 25µM* | 65% | 3%
O=C(NN=C1CCCCCC1)c1cc2ccccc2cc1O | 20% | 9% | -48% | 2%
